Experimental data taken from PubChem BioAssay (NCI).
Compounds without any hit were thinned out: in the full panel of roughly 79,000, 15% have a hit. Activity calls are given as the source filed them. Rule as the data show it: active = growth inhibition above about 70%; inactive = the rest.

Columns and labels:
[1] = NCI Yeast Anticancer Drug Screen. Data for the rad50 strain (AID 155);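 also: 0% = growth of vehicle-only cultures of the same strain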; details: S. cerevisiae rad50 strain growth inhibition; at 50.0 µM; hits give high values
How it was run: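 Readout: growth inhibition relative to vehicle-treated cultures. Compound exposure was carried out in a genetically defined yeast strain deficient in DNA damage repair.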

[2] = NCI Yeast Anticancer Drug Screen. Data for the mec2-1 strain (AID 157); details: S. cerevisiae mec2-1 strain, at 50.0 µM, hits give high values
How it was run: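 Growth inhibition is read against vehicle-treated controls after compound exposure of the mec2-1 yeast strain, which is defective in DNA damage repair or cell cycle control.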

[3] = NCI Yeast Anticancer Drug Screen. Data for the sgs1 mgt1 strain (AID 161);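 also: 0% = growth of cultures given vehicle only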; details: S. cerevisiae sgs1 mgt1 strain, at 50.0 µM, hits give high values
How it was run: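 Yeast cells carrying a defined DNA-repair defect were exposed to test compounds. Growth inhibition was measured relative to vehicle-treated controls.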

[4] = NCI Yeast Anticancer Drug Screen. Data for the cln2 rad14 strain (AID 165);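 also: 0% = growth equal to vehicle treated cultures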; details: S. cerevisiae cln2 rad14 strain, at 50.0 µM, hits give high values
How it was run: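 Growth inhibition, relative to vehicle-treated controls, is the read-out. The test organism is a yeast strain with defined genetic alterations, cln2 rad14.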

[5] = NCI Yeast Anticancer Drug Screen. Data for the bub3 strain (AID 167); details: S. cerevisiae bub3 mutant strain, at 50.0 µM, hits give high values
How it was run: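 Readout: yeast growth inhibition, expressed relative to vehicle-only wells. The test organism is a mutant strain from a panel with lesions in DNA repair or checkpoint genes.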

Measured: growth inhibition

O=C(O)C(Cc1cccs1)C(=O)OCCc1ccccc1 (stereo not given)
inactive: [1] -4.95% | [2] -6.45% | [3] 1.05% | [4] -10.8% | [5] -13.7%

CCC(C(=O)c1ccccc1)c1cccc2c1N(C(C)=O)CC2 (stereo not given)
inactive: [1] 0.05% | [2] 6.9% | [3] -7.5% | [4] -5.6% | [5] 11.2%

COc1ccc(OC)c(C(O)P(=O)(c2ccccc2)c2ccccc2)c1 (stereo not given)
inactive: [1] 12.5% | [2] 1.65% | [3] 31.4% | [4] 12.2% | [5] 27.1%

CCOc1ccccc1/C=C/C(=O)O
inactive: [1] 4.6% | [2] -9.7% | [3] -11.8% | [4] -19% | [5] -22.1%

c1ccc2c(c1)CCOC2
inactive: [1] -0.4% | [2] 5.9% | [3] 3.45% | [4] 6.5% | [5] 8.55%

O=[N+]([O-])c1ccc(N/N=C2\CCC3CC23)c([N+](=O)[O-])c1 (stereo not given)
inactive: [1] 1% | [2] -15.2% | [3] -2.15% | [4] -1.35% | [5] -0.55%

CCCCCN(CCCCC)C(C)=O
inactive: [1] 6.85% | [2] 5.95% | [3] 2.3% | [4] -0.65% | [5] -2.15%

Cc1c(-c2ccccc2)c2ccccc2n1C
inactive: [1] 38.1% | [2] 8.55% | [3] 10.4% | [4] 20.3% | [5] 20.6%

CCCCCCCCCCCCCCCC(=O)N(CCCCCCCCCCC(=O)O)CC(O)C(O)C(OC1OC(CO)C(O)C(O)C1O)C(O)CO (stereo not given)
inactive: [1] -8.15% | [2] -23.6% | [3] 10.2% | [4] -22.3% | [5] 50.6%

CCOC(=O)NC(CC)CO (stereo not given)
inactive: [1] -13.1% | [2] -22.9% | [3] -14% | [4] 16.1% | [5] 5.55%

COc1ccccc1/C=C1/C(=O)ON=C1C
inactive: [1] 0.05% | [2] -21.1% | [3] -11.9% | [4] 9.6% | [5] -17.1%

CC1(C)COC(C2(C)C(=O)C=C(c3ccccc3)c3ccccc32)=N1 (stereo not given)
inactive: [1] 25.3% | [2] -11.8% | [3] 29.8% | [4] 12.8% | [5] 3.9%

CC[C@@]1(OC(=O)CN2CCNCC2)C(=O)OCc2c1cc1n(c2=O)Cc2cc3ccccc3nc2-1
inactive: [1] 52.1% | [3] 49.1% | [4] 29.6% | [5] 26.1%
active: [2] 70.8%

CCOC(=O)C(NC(C)=O)C(O)c1ccc(Cl)cc1Cl (stereo not given)
inactive: [1] 18.4% | [2] 3.4% | [3] 0.05% | [4] -45.9% | [5] -9.4%

CCN(CC)CCN1C(=O)c2c(c(-c3ccccc3)c3ccccc3c2-c2ccccc2)C1=O
inactive: [1] 21.6% | [2] 35.2% | [3] 21.6% | [4] 13.2% | [5] 27.4%

Cc1cc(=O)[nH]c(=O)n1CCCN(C)CCCn1c(C)cc(=O)[nH]c1=O
inactive: [1] 2.2% | [2] -2.35% | [3] 8.85% | [4] -0.9% | [5] -28.6%

CC(=O)Nc1ccc(-c2cn3ccccc3n2)cc1
inactive: [1] 6.6% | [2] -1.5% | [3] 20.7% | [4] 25.6% | [5] 13.7%

O=c1cc(N2CCOCC2)n2c(ccc3ccccc32)n1
inactive: [1] -17.9% | [2] -2.4% | [3] -10.4% | [4] 13.2% | [5] 22%

O=c1[nH]c(=O)n(C2OC(CO)C(O)C2O)cc1OCc1ccccc1 (stereo not given)
inactive: [1] -31.8% | [2] -19.8% | [3] -22.8% | [4] 4.75% | [5] -6.6%

CCOC(=O)NN(C/C(Cl)=C/Cl)C/C(Cl)=C/Cl
inactive: [1] -2% | [2] -0.95% | [3] 0.4% | [4] -46.8% | [5] 7.35%

Cc1ccccc1NS(=O)(=O)c1c(N)ncn1C
inactive: [1] -5.2% | [2] 3.55% | [3] -0.9% | [4] -29.3% | [5] -0.65%
